The results in this text go back to PubChem BioAssay (EPA / NIEHS).

Results filed as inconclusive are left out. The source made the active and inactive calls. How the source made its calls: active means hit-call score of the fitted dose curve at least 0.9, where 1 is the maximum; inconclusive means response in the unintended direction; inactive means score below 0.9.

The experiment is described as follows: CLD_ACTIN_24hr: CellzDirect (CLD) Gene Expression Assay for Baseline Control (Actin) at 24 hours (AID 2283670). The protocol:
CLD_24hr is a cell-based, multiplexed-readout assay that uses hepatocyte, a human liver primary cell, with measurements taken at 24 hours after chemical dosing in a 96-well plate.CLD_ACTIN_24hr is one of 16 assay component(s) measured or calculated from the CLD_24hr assay. It is designed to make measurements of mRNA induction, a form of inducible reporter, as detected with chemiluminescence signals by Quantitative Nuclease Protection Assay (qNPA) technology.Data from the assay component CLD_ACTIN_24hr was analyzed at the endpoint, CLD_ACTIN_24hr, in the positive analysis fitting direction relative to DMSO as the negative control and baseline of activity. Using a type of inducible reporter, gain-of-signal activity can be used to understand changes in the reporter gene as they relate to the gene ACTA1. Furthermore, this assay endpoint can be referred to as a secondary readout, because this assay has produced multiple assay endpoints where this one serves a background control function. To generalize the intended target to other relatable targets, this assay endpoint is annotated to the background measurement intended target family, where subfamily is baseline control.
Human hepatocyte cultures were treated daily for two consecutive days with fresh dosing solutions containing appropriate concentrations of the 320 ToxCast chemicals (chemical identities were blinded to CellzDirect and other ToxCast collaborators), vehicle control (0.2% DMSO), and positive control inducers as summarized in Table 1. Due to the large number of treatment groups and chemicals examined, the ToxCast chemicals were divided into two groups (spanning two independent cultures of hepatocytes from separate donor preparations (Hu778: ToxCast plates 1 and 2; Hu776: ToxCast plates 3 and 4). Each preparation of human hepatocyte cultures was treated with respective vehicle control, medium only control, set of six positive controls/reference chemicals for the five hepatic receptor pathways, and a subset of eight of the ToxCast chemicals (indoxacarb, pyrithiobac-sodium, norflurazon, cyhalofop-butyl, methomyl, thiram, acetochlor, and propiconazole). These replicate data, coupled with internal replicates designed within the blinded ToxCast chemical library, provided additional data to evaluate interindividual differences between hepatocyte preparations and their potential impact on chemical profiles.Cell morphology and integrity were evaluated using phase-contrast microscopy as an indicator of hepatocyte cell health (Tyson & Green, 1987). Cultures for each treatment group (i.e., media, vehicle [0.2% DMSO], positive control inducers [multiple concentrations], and the ToxCast chemicals [multiple concentrations]) were observed and cell morphology was assessed relative to vehicle control cultures at each harvest time point (0, 6, 24, or 48 h). […] Images were evaluated at the conclusion of the study to assess changes in cell integrity and account for the effects of chemical exposure on uncharacteristic changes in concentration-dependent gene expression profiles. The results from these determinations of apparent cytotoxicity were annotated (yes/no) alongside the corresponding qNPA data for reference.At the conclusion of each treatment period, hepatocyte cultures (96-well) were washed with 1 volume of HBSS, lysed by addition of 25 ul ArrayPlate lysis buffer (HTG, Tucson, AZ), and 70 ul/well of Denaturation Oil, denatured by incubation at 95C for 10 min, and frozen at approximately -70C until analysis by nuclease protection assay (qNPA) (Roberts et al., 2007). For qNPA analysis, cell lysates were thawed at 50C for approximately 30 min, qNPA probes were added, and samples were incubated at 95C for 10 min to begin the detection process by denaturing the target RNA, dissociating the duplexes and secondary structure hybridization. At the conclusion of the hybridization period, S1 nuclease reagent was added to each sample to digest all nonprotected nucleotides at 50C for 60-90 min. […]
For the compound `COP(=O)(OC)O/C(C)=C/C(=O)N(C)C`, the call was inactive.
On to `CC(C)C1(C)N=C(c2ncccc2C(=O)O)NC1=O` (stereo not drawn), for which the result was inactive.
As to `Cc1c(COC(=O)[C@@H]2[C@H](/C=C(\Cl)C(F)(F)F)C2(C)C)cccc1-c1ccccc1`, the compound was called inactive.
For `O=C1C2CC=CCC2C(=O)N1SC(Cl)(Cl)Cl` (stereo not drawn), the call was inactive.
Next, `CSC(=O)c1c(C(F)F)nc(C(F)(F)F)c(C(=O)SC)c1CC(C)C`: “inactive”; `CC(C)N1C(=O)c2ccccc2NS1(=O)=O`: “inactive”; `CO/N=C(/C1=NOCCO1)c1ccccc1Oc1ncnc(Oc2ccccc2Cl)c1F`: “inactive”.
Next, `O=P(O)(O)CCCl`: “inactive”; `CCOc1nc(C(Cl)(Cl)Cl)ns1`: “inactive”; `CS(=O)(=O)c1ccc(C(=O)C2C(=O)CCCC2=O)c([N+](=O)[O-])c1`: “inactive”.
Next, `N#CN=C1SCCN1Cc1ccc(Cl)nc1`: “inactive”.
Consider `Clc1cccc(C(Cl)(Cl)Cl)n1`, for which the result was inactive.
Take `CCCCC(O)(Cn1cncn1)c1ccc(Cl)cc1Cl` (stereo not drawn): the outcome was inactive.
Consider `Cc1cnc(C2=NC(C)(C(C)C)C(=O)N2)c(C(=O)O)c1` (stereo not drawn), for which the call was inactive.
Next, `Cn1c(-c2ccccc2)cc(-c2ccccc2)[n+]1C`: “inactive”; `CC1(C)CON(Cc2ccccc2Cl)C1=O`: “inactive”.
With `Clc1nc(Cl)nc(Nc2ccccc2Cl)n1`, the outcome was inactive.
As for `CCCN(CC)CC1COC2(CCC(C(C)(C)C)CC2)O1` (stereo not drawn), the call was inactive.
The value for `CCSC(=O)N1CCCCCC1` was “inactive”; that for `Nc1c(Cl)c(F)nc(OCC(=O)O)c1Cl` was “inactive”.
Next, `O=C(O)c1c(Cl)ccc2cc(Cl)cnc12`: “inactive”.
Next, `COc1ccc(-c2ccccc2)cc1NNC(=O)OC(C)C`: “inactive”.
Consider `COCc1cnc(C2=NC(C)(C(C)C)C(=O)N2)c(C(=O)O)c1` (stereo not drawn), for which the compound was classed as inactive.
